# From PubChem
# Most compounds without a hit are left out; they make up all but 0.64% or so of the library.
# IL-2 act = qHTS of IL-2 Activators; AID 652025, 2013; hit rate 0.065% among 360,000; activation, % (series mostly up to about 46 µM); IL-2 activation reporter assay, cell-based qHTS; stimulated with anti-CD3/CD4/CD28 beads; in transgenic mouse T cells; in the data active = activation above about 50%; inconclusive = mostly about 30% to 49%; also: 0% is about no effect
#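 Screening format: compound pinned onto unstimulated transgenic mouse T cells, 60 min incubation, then anti-CD3/anti-CD4/anti-CD28 bead stimulation for 18 hours at 37 degrees C, followed by EGFP and DsRed detection.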
# PKM2 act = qHTS Assay for Activators of Human Muscle isoform 2 Pyruvate Kinase; Pyruvate kinase PKM (Homo sapiens), P14618; purified PKM2, Kinase-Glo ATP luminescence, activation; response scale: 0% is enzyme alone, no compound; Potency, µM (doses to about 57.5 µM), inactives show at the top dose activation, hits mostly activators; hit rate 0.34% among 260,000; also: potency is read from the fitted curve at half-maximal effect; % is scaled to controls: 0 for no effect and ±100 for the full control effect; nearly all actives have a fitted effect of over 55% in size
#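 hPK-M2, >95% pure; 0.1 mM ADP / 0.5 mM PEP final; imidazole pH7.2 buffer w/ 7 mM MgCl2, 50 mM KCl; 1 h RT; Kinase-Glo lum. Intermediate enzyme activity for dual inhibitor/activator qHTS.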
# EPAC2 antag = qHTS for Antagonist of cAMP-regulated guanine nucleotide exchange factor 2 (EPAC2): primary screen; Potency, µM (top dose mostly 114 µM), for the others: at the highest dose activity, negative = inhibition, most hits filed as inhibitors; hit rate 0.18% among 360,000; AID 720708, 2013; EPAC2 GEF exchange of Rap1B-BODIPY-GDP, fluorescence; also: potency is read from the fitted curve at half-maximal effect; % is scaled to controls: 0 for no effect and ±100 for the full control effect; nearly all actives have a fitted effect of over 45% in size
# EPAC2 ag = qHTS for Agonist of cAMP-regulated guanine nucleotide exchange factor 4 (EPAC2): primary screen; Rap guanine nucleotide exchange factor 4 (Homo sapiens), Q8WZA2; EPAC2 activation, biochemical qHTS; response scale: 100% = 6.5 mM cAMP response; Potency, µM (doses to about 154 µM), for inactives: at the highest dose activation, most hits filed as activators; hit rate 0.079% among 360,000; also: potency is read from the fitted curve at half-maximal effect; nearly all actives have a fitted effect of over 50% in size
#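 Exchange assay: 100 nM EPAC2 with 250 nM Rap1B-BODIPY-GDP and 50 uM GDP. Fluorescence (ex 480/em 540 nm) read every 5 min for 30 min at room temperature. Data normalized to 6.5 mM cAMP as agonist control.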
# EPAC1 agonist = qHTS for Agonist of cAMP-regulated guanine nucleotide exchange factor 3 (EPAC1): primary screen | EPAC1 agonist qHTS, biochemical assay; response scale: 100% = response to 6.5 mM cAMP | Rap guanine nucleotide exchange factor 3 (Homo sapiens), O95398 | hit rate 0.073% among 360,000 | Potency, µM (top dose mostly 154 µM), for inactives: at the top dose activation, usual class: activators; also: potency is read from the fitted curve at half-maximal effect; nearly all actives have a fitted effect of over 60% in size
#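 EPAC1 100 nM, Rap1B–BODIPY-GDP 250 nM, unlabeled GDP 50 uM; compound titration; 5 min RT; kinetic read ex480/em540 at 5-min intervals ×30 min; data normalized to 6.5 mM cAMP agonist control.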
# EPAC1 antagonist = qHTS for Antagonist of cAMP-regulated guanine nucleotide exchange factor 3 (EPAC1): primary screen; Rap guanine nucleotide exchange factor 3 (Homo sapiens), O95398; EPAC1 GEF assay, Rap1b-BODIPY-GDP exchange fluorescence; Potency, µM (titrated, usually from 115 µM), without a hit: top-dose activity change, negative = inhibition, hits mostly inhibitors; hit rate 0.14% among 360,000; AID 720709, 2013;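 also: potency is read from the fitted curve at half-maximal effect; plate controls were vehicle for no effect and positive control for full effect; nearly all actives have a fitted effect of over 50% in size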
# * hit, by the source's call; u = inconclusive; x = no result shown. Unless noted, calls follow the shape of the dose curve; as a rule, active = well fitted curve in the direction sought with a large enough effect; inconclusive = small, poorly fitted or top-dose-only effect, or another doubt; inactive = no such curve, though single readings can be large; an effect the other way counts as inactive or inconclusive.
SMILES,IL-2 act,PKM2 act,EPAC2 antag,EPAC2 ag,EPAC1 agonist,EPAC1 antagonist
COc1cccc(NC2c3ccccc3C(=O)N2Cc2ccco2)c1 (configuration not stated),-4,3%,-13%,7%,0%,-19%
Cc1c(F)cccc1NS(=O)(=O)c1ccc(OCCNS(C)(=O)=O)cc1,1,6.3µM*,4%,4%,3%,-8%
CN(C)c1ccc(/C=C2\C(=N)N3N=C(CC(=O)N4CCCCC4)SC3=NC2=O)cc1,20,x,10%,100µM*,8%,-9%
O=c1cc2oc3cc(O)c(O)cc3c(-c3ccccc3[N+](=O)[O-])c-2cc1O,-2,x,u,5%,0%,79µM*
CC(C)(C)c1c(Cl)c(O)c(-c2ccccc2)c(=O)n1-c1ccccc1,0,-38%,-6%,0%,-4%,79µM*
C=CCN1C(=O)C(=O)N(Cc2nc3ccccc3s2)C1=O,0,x,9%,7%,-4%,8%
Cc1cc(C)n2cc(CSc3nnnn3-c3ccc(Cl)cc3)nc2n1,-4,16µM*,-5%,-3%,-7%,-15%
Cc1cccn2c(=O)c3cc(S(=O)(=O)c4ccc(F)cc4)c(=N)n(Cc4ccco4)c3nc12,56*,0%,4%,2%,6%,-26%
CCOC(=O)C1(CCCc2ccccc2)CCN(C(=O)C2CCCN(C(N)=O)C2)CC1 (configuration not stated),-3,3%,-10%,-1%,2%,-7%
N#C/C(=C/c1ccc(N2CCOCC2)o1)C(=O)Nc1ccccc1,u,-33%,65%,100µM*,100µM*,8%
COc1cc(C2NC(=O)NC(c3ccccc3)=C2C(C)=O)c(Br)c(Br)c1O (configuration not stated),1,8%,-10%,8%,5%,-11%
Clc1ccccc1-c1nnc2sc(-c3ccc4c(c3)OCO4)nn12,-1,11%,-1%,5%,-4%,0%
CCCN(CCC)Cc1cc(=O)oc2cc(OC)c(Cl)cc12,0,x,u,0%,-12%,-3%
CCCCCNC(=O)C(C#N)c1nc2ccccc2nc1N1CCCC1 (configuration not stated),150*,0%,28%,12%,u,54%
CCNc1nc(OC)nc(Oc2ccc(C(=O)OC)cc2)n1,1,2%,10%,5%,3%,5%
COc1ccc(CCn2c(=N)c(S(=O)(=O)c3ccc(Cl)cc3)cc3c(=O)n4ccccc4nc32)cc1,80*,x,5%,-148%,3%,-5%
CC1CN(C(=O)CCC(=O)NCc2ccccc2)c2ccccc2S1 (configuration not stated),-2,1%,50µM*,14%,0%,10%
COc1cccc(-c2cc(CNC(=O)[C@H]3O[C@@H](n4ccc(=O)[nH]c4=O)[C@H](O)[C@@H]3O)no2)c1,1,x,4%,5%,-4%,1%
Cc1cccc(NS(=O)(=O)c2ccc3c(c2)CCC(=O)N3)c1,0,4µM*,-5%,0%,-12%,-6%
CCC(=C(c1ccc(OC)cc1)c1ccc(OC)cc1)c1cn(CC(O)CN(CCO)CCO)c2ccccc12 (configuration not stated),0,0%,14µM*,3%,2%,-6%
N#C/C(=C(/O)CSc1ccccn1)c1nc2ccccc2s1,1,3%,-18%,5%,10%,0%
